# Compound activity (PubChem)
# Shown are actives, neighbours in structure and some others; about 11% of the full set was active somewhere.
# FLuc inh: blocks purified firefly luciferase enzyme activity; P08659; purified P. pyralis luciferase, luminescence, biochemical; Potency, µM (top dose mostly 115 µM), most hits filed as inhibitors; 2.5% of 76,000 active; AID 1347043; note: nearly all actives have a fitted effect of over 65% in size
#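 Purified P. pyralis luciferase (10nM final) in 50mM Tris acetate pH 7.5, 10mM Mg acetate, 0.01% Tween-20, 0.05% BSA with 10uM D-luciferin and 10uM ATP. Compounds titrated qHTS. Luminescence imaged on CCD.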
# hNpr1 antagonist: human Npr1 receptor antagonism; HEK293 hNpr1 GloSensor cGMP, ANP-stimulated luminescence; Potency, µM (doses to about 46.3 µM), inactives show top-dose activity change, negative = inhibition, most hits filed as inhibitors; 1.6% of 76,000 active; P16066; calls by dose curve; note: nearly all actives have a fitted effect of over 60% in size
# Target sequence (P16066 whole entry, looked up): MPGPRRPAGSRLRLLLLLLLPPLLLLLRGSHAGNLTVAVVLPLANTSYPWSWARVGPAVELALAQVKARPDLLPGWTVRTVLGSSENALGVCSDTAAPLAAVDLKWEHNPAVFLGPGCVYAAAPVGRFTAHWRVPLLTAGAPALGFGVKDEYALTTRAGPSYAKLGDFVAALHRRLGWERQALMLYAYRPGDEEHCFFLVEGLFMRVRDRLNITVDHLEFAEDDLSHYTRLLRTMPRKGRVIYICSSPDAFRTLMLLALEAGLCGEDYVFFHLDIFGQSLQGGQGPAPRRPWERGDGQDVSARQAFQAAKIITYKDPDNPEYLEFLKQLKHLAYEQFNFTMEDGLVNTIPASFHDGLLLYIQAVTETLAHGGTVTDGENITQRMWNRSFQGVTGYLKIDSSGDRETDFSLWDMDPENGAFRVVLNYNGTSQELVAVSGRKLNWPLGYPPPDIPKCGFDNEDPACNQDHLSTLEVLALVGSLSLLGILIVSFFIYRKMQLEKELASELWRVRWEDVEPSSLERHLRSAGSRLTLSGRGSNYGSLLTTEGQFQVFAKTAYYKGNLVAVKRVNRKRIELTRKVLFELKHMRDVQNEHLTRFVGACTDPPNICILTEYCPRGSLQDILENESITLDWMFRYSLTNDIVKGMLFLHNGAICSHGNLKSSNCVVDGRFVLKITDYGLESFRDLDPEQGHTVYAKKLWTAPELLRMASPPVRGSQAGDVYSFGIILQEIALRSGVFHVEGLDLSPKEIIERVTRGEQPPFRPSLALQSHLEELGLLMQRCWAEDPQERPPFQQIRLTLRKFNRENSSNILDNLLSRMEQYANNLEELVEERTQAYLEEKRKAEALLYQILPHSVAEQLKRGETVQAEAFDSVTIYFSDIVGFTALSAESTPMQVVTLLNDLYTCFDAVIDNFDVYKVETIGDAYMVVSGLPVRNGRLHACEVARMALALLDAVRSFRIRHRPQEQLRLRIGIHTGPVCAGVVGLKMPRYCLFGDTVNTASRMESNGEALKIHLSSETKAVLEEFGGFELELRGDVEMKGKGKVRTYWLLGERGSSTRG
#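 Compound pre-incubated 30 min at room temperature on GloSensor-loaded HEK293 cells stably carrying hNpr1 and the pGS-40F cGMP biosensor. Stimulation uses hNppA at 0.1 nM final; luminescence is taken at baseline and 20 min post-agonist.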
# HEK cytotox: cytotoxic compounds in HEK 293 cells; HEK 293 viability, ATP luminescence (CellTiter-Glo), 48-72 h; 6.6% of 94,000 active; Potency, µM (top dose mostly 115 µM), for the others: at the top dose activity change, negative = cytotoxicity, hits mostly inhibitors; note: nearly all actives have a fitted effect of over 60% in size
#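 Cells seeded first (HEK 293, 250 cells/well), then compound added by pintool. Incubation ran 48 or 72 hr at 37 degree Celsius. CellTiter-Glo was added and luminescence imaged after 10 min at room temperature.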
# NIH3T3 tox: cytotoxic compounds in NIH 3T3 cells | NIH 3T3 viability, CellTiter-Glo ATP luminescence, 48-72 h | 4.3% of 94,000 active | Potency, µM (doses to about 96.7 µM), for inactives: at the highest dose activity change, negative = cytotoxicity, actives largely listed as inhibitors; note: nearly all actives have a fitted effect of over 55% in size
#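 Viability of NIH 3T3 cells after 48 or 72 hr compound treatment at 37 °C was assessed by CellTiter-Glo, with luminescence imaged following a 10 min room-temperature step.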
# * marks the source's active call; other numbers are inactive results; i = inactive; ? = inconclusive; nt = no result given; ! = a repeat was not active; [ ] = dose if it differs, or a comment. Unless noted, calls come from the whole dose curve; as a rule, active = well fitted curve in the direction sought with a large enough effect; inconclusive = small, poorly fitted or top-dose-only effect, or another doubt; inactive = no such curve, though single readings can be large; an effect the other way counts as inactive or inconclusive. % is set by controls: 0 for no effect and ±100 for the full control effect; potency is the fitted concentration of half-maximal effect.
SMILES,FLuc inh,hNpr1 antagonist,HEK cytotox,NIH3T3 tox
O=C(CCCc1ccccc1)NCC1CCCCC(=O)N1 (stereo unspecified),nt,nt,i,i
CCc1ccc(CNC(=O)C2CCN(c3cc(C(F)(F)F)nc(C)n3)CC2)cc1,i,-9%,?,?
O=C1CC2(CCN(c3cnc4ccccc4n3)CC2)CN1CCCc1ccccc1,i,?,35µM*,?
COCC(=O)N1CCN(c2ccc3nnc(-c4ccccc4)n3n2)CC1,nt,nt,-12%,-23%
OCc1ccc(CN2C[C@H](O)C[C@H]2c2nc(-c3cccnc3)no2)o1,i,8%[70.6 µM],?,-3%[174 µM]
CCN1CC(c2nc(-c3ccc(-n4nc(C)cc4N)cc3)no2)CCC1=O (stereo unspecified),i,2%,?,?
Cc1ccc(OCc2nc(C3CCCCN3C(=O)NCc3ccc(F)cc3)no2)cc1 (stereo unspecified),i,5%,?,?
COc1cccc(CNC[C@H]2O[C@H](Cc3cc(-c4ccccc4)on3)CC[C@@H]2O)c1,i,-27%[70.6 µM],112µM*,?
O=C1c2cnc(-c3cccc(O)c3)nc2OCCN1Cc1ccc(F)cc1F,i,-18%[70.6 µM],?,?
O=C(COc1ccccc1)N1CCC(c2nc(C3CCOCC3)no2)C1 (stereo unspecified),i,19%,-4%,-26%
O=C1CO[C@H]2CCN(Cc3ccccc3O)CC[C@@H]2N1c1ccccc1,i,-1%[70.6 µM],-20%[172 µM],?
COCCNC(=O)C1CCCN1Cc1ccc(-c2cncnc2)cc1 (stereo unspecified),nt,nt,-3%,-13%
Clc1ccccc1C1(c2ccnc(NC3CC3)n2)CCNCC1,i,-10%,?,?
COc1ccccc1Cn1c(=O)c(C(=O)NCCSC)nc2cccnc21,nt,nt,1%,?
COc1ccccc1-c1cn2c(n1)CO[C@@H](CNCc1ccc(F)cc1)C2,i,9%[70.6 µM],71µM*,?
CCN1C(=O)CN(C(=O)CCCc2ccccc2)CC12CCOCC2,nt,nt,-8%,-16%
Cn1ncc2c(C(=O)N3CCC(Cc4ccccc4)CC3)cc(-c3ccccc3C(F)(F)F)nc21,nt,nt,40µM*,28µM*
Cc1ccc(-c2noc([C@@H]3Cc4nc[nH]c4CN3Cc3cccs3)n2)cc1,28µM*,-18%[70.6 µM],79µM*,79µM*
O=C(Nc1cccc(Br)c1)c1cnc(-c2ccccc2)nc1-c1ccncc1,i,?,40µM*,?
O=C(C1CCCN1C(=O)c1cccc(-c2ccccn2)c1)N1CCN(Cc2ccccc2)CC1 (stereo unspecified),nt,nt,-23%,-25%
COc1ccccc1Nc1ccnc(N2CCCC(C(=O)NC(C)C)C2)n1 (stereo unspecified),nt,nt,?,45µM*
Cn1ncc2c(C(=O)NCc3ccc(F)cc3)cc(C(C)(C)C)nc21,nt,nt,100µM*!,?
O=C(c1ccc2cc[nH]c2c1)N1CCCN(c2cc(-c3ccc(F)cc3)[nH]n2)CC1,i,?,40µM*,?
Cc1nc(-c2ccccc2)n(Cc2cccc(C(F)(F)F)c2)c(=O)c1CCO,i,1%,50µM*,?
Cc1ccc(-c2c(C(=O)NCCCc3ccccc3)nc3sccn23)cc1,nt,nt,18µM*,28µM*
SMILES,FLuc inh,hNpr1 antagonist,HEK cytotox,NIH3T3 tox
CCOCCNC(=O)c1cc(-c2ccccc2F)nc2c1cnn2C,nt,nt,-14%[172 µM],?
Cc1nc(-c2cccc(Cl)c2)n(CC(=O)Nc2ccccc2)c(=O)c1CCO,i,-11%,45µM*,?
Cn1ccc(C(=O)N2CCC3(CC2)OC(=O)N(Cc2ccccc2)C3(C)c2ccccc2)n1 (stereo unspecified),i,-2%,-1%,35µM*
c1ccc2ncc(CNC[C@H]3Cn4c(-c5ccc6c(c5)OCCO6)cnc4CO3)cc2c1,?,35µM*,50µM*,?
Cn1cc(CC(=O)N2CCCc3ncc(C(=O)N4CCCC[C@@H]4Cc4ccccc4)cc32)c2ccccc21,i,-29%,40µM*,?
Cc1noc(C)c1C(=O)N1CC(n2cc(COCc3ccccc3)nn2)C1,nt,nt,-22%,-22%
O=C(Nc1ccccc1)N1Cc2[nH]cnc2C[C@H]1c1nc(-c2ccc(Cl)cc2)no1,45µM*,?,100µM*,?
